Calls of active or inactive are those of the source. Unless noted, the call rests on the fitted dose curve; in most records, active means well fitted curve in the direction sought with a large enough effect in the repeat runs; inconclusive means weak or mixed curves; inactive means no such curve, though single readings can be large; an effect the other way counts as inactive or inconclusive.
Columns and labels:
[1] = qHTS assay to identify small molecule antagonists of the thyroid receptor (TR) signaling pathway (AID 743065); further: nearly all actives have a fitted effect of over 55% in size; further: potency means the concentration at half of the fitted maximal effect; on activity, negative = inhibition: series mostly up to about 70 µM
How it was run: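 GH3.TRE-Luc rat pituitary cells (two TREs driving luciferase) were dosed with compound, then stimulated with 1 nM T3 (final) for 23.5 h at 37 C. ONE-Glo luminescence was the read-out, with CellTiter-Fluor fluorescence as the cytotoxicity counter-screen.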

[2] = system: thyroid hormone receptor (rat, GH3 cells); assay: qHTS assay to identify small molecule agonists of the thyroid receptor (TR) signaling pathway (AID 743066; calls by dose curve)
[3] = biological target: Estrogen receptor (Homo sapiens) (UniProt P03372); assay: qHTS assay to identify small molecule antagonists of the estrogen receptor alpha (ER-alpha) signaling pathway (AID 743069; active means well fitted curve in the direction sought with a large enough effect in the signal ratio in the repeat runs, not every such curve was filed as active; inconclusive means weak or mixed curves, or effect the other way; inactive means no such curve, though single readings can be large or run the other way; the % refers to the signal ratio; further: potency means the concentration at half of the fitted maximal effect)
Estrogen receptor (Homo sapiens), sequence (P03372 whole entry, looked up): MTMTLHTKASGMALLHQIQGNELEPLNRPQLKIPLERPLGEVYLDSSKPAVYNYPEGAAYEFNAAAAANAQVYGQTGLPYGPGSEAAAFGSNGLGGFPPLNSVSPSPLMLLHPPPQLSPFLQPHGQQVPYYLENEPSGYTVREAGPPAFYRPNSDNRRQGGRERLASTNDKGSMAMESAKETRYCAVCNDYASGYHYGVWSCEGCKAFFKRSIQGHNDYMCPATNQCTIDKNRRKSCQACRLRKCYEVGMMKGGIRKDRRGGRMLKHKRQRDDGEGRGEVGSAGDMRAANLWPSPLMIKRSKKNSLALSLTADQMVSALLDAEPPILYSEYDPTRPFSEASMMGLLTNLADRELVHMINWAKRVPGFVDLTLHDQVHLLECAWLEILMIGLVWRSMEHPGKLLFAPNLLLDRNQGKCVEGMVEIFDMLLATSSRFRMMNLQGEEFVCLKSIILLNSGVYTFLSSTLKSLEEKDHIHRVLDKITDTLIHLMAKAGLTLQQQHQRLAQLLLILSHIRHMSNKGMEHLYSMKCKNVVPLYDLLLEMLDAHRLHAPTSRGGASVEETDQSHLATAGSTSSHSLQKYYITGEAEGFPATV
How it was run: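 Beta-lactamase FRET fluorescence is read after 2 hr at room temperature with LiveBLAzer B/G substrate. Before that, ER-alpha-bla HEK293 cells sit 4 hr after plating, then receive compound plus 17beta-estradiol and incubate 18 hr at 37C.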

[4] = qHTS assay to identify small molecule antagonists of the estrogen receptor alpha (ER-alpha) signaling pathway - cell viability counter screen (AID 743074; calls by dose curve;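 further: HEK293 cells carrying ER-alpha-UAS-bla reporter stimulated with 17beta-estradiol; nearly all actives have a fitted effect of over 45% in size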)
[5] = biological target: Estrogen receptor (Homo sapiens) (UniProt P03372); assay: qHTS assay to identify small molecule agonists of the estrogen receptor alpha (ER-alpha) signaling pathway (AID 743075; calls by dose curve;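 further: HEK293 GripTite cells with ER-alpha and UAS-driven beta-lactamase reporter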)
[6] = biological target: Estrogen receptor (Homo sapiens) (UniProt P03372); assay: qHTS assay to identify small molecule agonists of the estrogen receptor alpha (ER-alpha) signaling pathway using the BG1 cell line (AID 743079); further: nearly all actives have a fitted effect of over 20% in size
[7] = qHTS assay to identify small molecule antagonists of the estrogen receptor alpha (ER-alpha) signaling pathway using the BG1 cell line (AID 743080; calls by dose curve;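 further: BG1 cells stimulated with 17beta-estradiol alongside compound; series mostly up to about 70 µM; nearly all actives have a fitted effect of over 25% in size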)
How it was run: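 BG1-Luc-4E2 cells (endogenous full-length ER-alpha, 4xERE luciferase) hormone-starved 5 days in charcoal-stripped FBS, plated 4,000/well for 24 h, then compound plus 17beta-estradiol for 21.5 h at 37 C; ONE-Glo luminescence read.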

[8] = qHTS assay to identify small molecule antagonists of the estrogen receptor alpha (ER-alpha) signaling pathway using the BG1 cell line - cell viability counter screen (AID 743081);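 further: compound given together with 17beta-estradiol as the ER stimulus; nearly all actives have a fitted effect of over 45% in size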; further: potency means the concentration at half of the fitted maximal effect; on activity change, negative = cytotoxicity: series mostly up to about 70 µM
[9] = qHTS assay to identify aromatase inhibitors - cell viability counter screen (AID 743084);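 further: cells stimulated with testosterone during compound exposure; nearly all actives have a fitted effect of over 55% in size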
[10] = biological target: Aryl hydrocarbon receptor (Homo sapiens) (UniProt P35869); assay: qHTS assay to identify small molecule that activate the aryl hydrocarbon receptor (AhR) signaling pathway (AID 743085);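 further: HG2L7.5c1 human HepG2 liver cells with stably integrated DRE-driven firefly reporter; series mostly up to about 70 µM; nearly all actives have a fitted effect of over 15% in size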
Aryl hydrocarbon receptor (Homo sapiens), sequence (P35869 whole entry, looked up): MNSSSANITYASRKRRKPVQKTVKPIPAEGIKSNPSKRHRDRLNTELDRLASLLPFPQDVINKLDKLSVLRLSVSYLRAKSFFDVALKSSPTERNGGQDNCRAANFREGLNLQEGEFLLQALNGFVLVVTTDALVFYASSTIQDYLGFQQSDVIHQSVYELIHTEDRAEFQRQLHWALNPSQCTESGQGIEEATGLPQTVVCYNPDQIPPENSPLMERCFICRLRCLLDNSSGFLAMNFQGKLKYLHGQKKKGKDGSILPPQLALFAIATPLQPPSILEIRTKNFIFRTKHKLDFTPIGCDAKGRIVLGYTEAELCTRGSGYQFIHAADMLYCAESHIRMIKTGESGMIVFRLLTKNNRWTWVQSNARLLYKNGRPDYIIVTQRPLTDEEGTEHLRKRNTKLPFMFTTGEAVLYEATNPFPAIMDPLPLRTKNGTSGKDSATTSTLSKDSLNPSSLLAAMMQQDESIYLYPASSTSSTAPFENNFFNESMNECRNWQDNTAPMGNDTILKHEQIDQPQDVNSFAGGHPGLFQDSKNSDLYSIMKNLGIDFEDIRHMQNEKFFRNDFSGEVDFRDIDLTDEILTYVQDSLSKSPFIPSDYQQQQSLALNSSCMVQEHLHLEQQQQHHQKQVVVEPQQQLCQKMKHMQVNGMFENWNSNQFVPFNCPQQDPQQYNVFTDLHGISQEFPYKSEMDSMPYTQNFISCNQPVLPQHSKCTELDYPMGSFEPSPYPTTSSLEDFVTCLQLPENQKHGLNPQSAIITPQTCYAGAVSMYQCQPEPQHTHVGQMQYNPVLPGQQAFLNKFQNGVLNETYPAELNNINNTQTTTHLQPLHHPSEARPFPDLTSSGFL
How it was run: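 Steps: seed HepG2-AhR-luc cells; allow 5 h at 37C; pin-transfer test compound or vehicle; incubate 24 h at 37C; add viability dye (30 min, 37C) and read fluorescence; add luciferase substrate (30 min, RT) and read luminescence.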

[11] = qHTS assay to identify small molecule that activate the aryl hydrocarbon receptor (AhR) signaling pathway - cell viability counter screen (AID 743086);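 further: HepG2 liver cells carrying the AhR DRE luciferase reporter; series mostly up to about 70 µM; nearly all actives have a fitted effect of over 45% in size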
How it was run: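 HepG2-AhR-luc (HG2L7.5c1) cells, 4000/well, treated 24 h at 37 C with compound; viability measured as CellTiter-Fluor fluorescence after 30 min in the same wells as the luciferase read.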

[12] = biological target: Peroxisome proliferator-activated receptor gamma (Homo sapiens) (UniProt P37231); assay: qHTS assay to identify small molecule agonists of the peroxisome proliferator-activated receptor gamma (PPARg) signaling pathway (AID 743094; active means well fitted activation curve with a large enough effect in the signal ratio in the repeat runs, not every such curve was filed as active; inconclusive means weak or mixed curves, or effect the other way; inactive means no such curve, though single readings can be large or run the other way; the % refers to the signal ratio)
Peroxisome proliferator-activated receptor gamma (Homo sapiens), sequence (P37231 whole entry, looked up): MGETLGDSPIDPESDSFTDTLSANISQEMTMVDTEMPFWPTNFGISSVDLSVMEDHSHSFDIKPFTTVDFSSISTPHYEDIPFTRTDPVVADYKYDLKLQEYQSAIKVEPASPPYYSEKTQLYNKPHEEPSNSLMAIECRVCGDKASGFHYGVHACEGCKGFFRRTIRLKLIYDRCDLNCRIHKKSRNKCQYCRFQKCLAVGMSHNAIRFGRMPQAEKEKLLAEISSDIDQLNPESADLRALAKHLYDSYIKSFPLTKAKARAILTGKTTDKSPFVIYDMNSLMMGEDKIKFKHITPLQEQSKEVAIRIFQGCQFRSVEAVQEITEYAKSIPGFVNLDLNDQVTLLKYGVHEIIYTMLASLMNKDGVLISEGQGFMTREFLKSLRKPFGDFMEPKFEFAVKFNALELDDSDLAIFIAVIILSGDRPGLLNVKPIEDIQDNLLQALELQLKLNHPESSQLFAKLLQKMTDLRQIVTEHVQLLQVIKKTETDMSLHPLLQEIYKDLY
How it was run: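 Fluorescence-based beta-lactamase readout in HEK293H PPARg UAS-bla cells after 17 h compound exposure (37C) and 1 h B/G FRET substrate incubation at room temperature.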

[13] = biological target: Peroxisome proliferator-activated receptor gamma (Homo sapiens) (UniProt P37231); assay: qHTS assay to identify small molecule antagonists of the peroxisome proliferator-activated receptor gamma (PPARg) signaling pathway (AID 743191; calls by dose curve; further: nearly all actives have a fitted effect of over 30% in size; further: potency means the concentration at half of the fitted maximal effect; on ratio activity, negative = inhibition: series mostly up to about 63 µM)
How it was run: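 GeneBLAzer PPARg UAS-bla HEK293H cells, 5 h post-plating, exposed to compounds 17 h at 37C. LiveBLAzer B/G FRET substrate added for 1 h at room temperature; beta-lactamase reporter read by fluorescence intensity.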

[14] = qHTS assay to identify small molecule antagonists of the peroxisome proliferator-activated receptor gamma (PPARg) signaling pathway - cell viability counter screen (AID 743194); further: nearly all actives have a fitted effect of over 55% in size
How it was run: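 Cytotoxicity counter screen in PPARg-bla HEK293H cells, same wells as reporter assay. Compounds plus 50 nM rosiglitazone (final) for 17 h at 37 C, then viability read by CellTiter-Glo luminescence.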

[15] = qHTS assay for small molecule agonists of the antioxidant response element (ARE) signaling pathway - cell viability counter screen (AID 743203; calls by dose curve; further: nearly all actives have a fitted effect of over 55% in size)
How it was run: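 Parallel cytotoxicity read-out for the ARE-bla screen: HepG2 reporter cells, 16 hrs with compounds, then CellTiter-Glo luminescence.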

[16] = qHTS assay for small molecule activators of the heat shock response signaling pathway - cell viability counter screen (AID 743209); further: nearly all actives have a fitted effect of over 50% in size
How it was run: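 To flag cytotoxic compounds, HSE-bla HeLa cells plated at 1500 cells/well were dosed for 5 h at 37 C, followed by the reporter FRET read and then CellTiter-Glo, with luminescence recorded 30 min after reagent addition.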

[17] = qHTS assay to identify small molecule agonists of the peroxisome proliferator-activated receptor delta (PPARd) signaling pathway - cell viability counter screen (AID 743211); further: nearly all actives have a fitted effect of over 55% in size
How it was run: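 Viability of GeneBLAzer PPARd UAS-bla HEK293H cells was assessed after 17 h compound incubation at 37C, using CellTiter-Glo reagent added after the reporter read and luminescence recorded 30 min later.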

Aromatase (Homo sapiens) = Aromatase (Homo sapiens) (UniProt P11511); assay: qHTS assay to identify aromatase inhibitors (AID 743083); further: nearly all actives have a fitted effect of over 55% in size; further: potency means the concentration at half of the fitted maximal effect; on activity, negative = inhibition: series mostly up to about 70 µM
Aromatase (Homo sapiens), sequence (P11511 whole entry, looked up): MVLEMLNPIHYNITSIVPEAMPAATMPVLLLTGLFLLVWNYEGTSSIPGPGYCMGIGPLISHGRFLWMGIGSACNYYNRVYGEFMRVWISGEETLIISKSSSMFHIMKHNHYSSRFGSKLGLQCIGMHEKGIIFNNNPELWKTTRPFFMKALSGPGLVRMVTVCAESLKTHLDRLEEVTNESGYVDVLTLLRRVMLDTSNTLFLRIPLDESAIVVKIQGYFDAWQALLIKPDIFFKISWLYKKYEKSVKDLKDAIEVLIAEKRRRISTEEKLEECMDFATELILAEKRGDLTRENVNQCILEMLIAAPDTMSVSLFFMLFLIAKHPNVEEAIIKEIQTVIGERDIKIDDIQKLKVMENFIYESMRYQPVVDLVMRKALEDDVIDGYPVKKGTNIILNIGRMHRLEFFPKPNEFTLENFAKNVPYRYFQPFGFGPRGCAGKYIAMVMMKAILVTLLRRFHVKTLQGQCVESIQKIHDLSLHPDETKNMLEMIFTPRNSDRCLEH

[18] = qHTS assay for small molecule agonists of the antioxidant response element (ARE) signaling pathway (AID 743202; active means well fitted activation curve with a large enough effect in the signal ratio in the repeat runs, not every such curve was filed as active; inconclusive means weak or mixed curves, or effect the other way; inactive means no such curve, though single readings can be large or run the other way; the % refers to the signal ratio; further: potency means the concentration at half of the fitted maximal effect)
How it was run: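 HepG2 ARE-bla reporter line, 2,000 cells/well; 5 h preincubation 37 C/5% CO2; compound (DMSO) 16 h 37 C; B/G FRET substrate 2 h RT; fluorescence intensity.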

[19] = qHTS assay for small molecule activators of the heat shock response signaling pathway (AID 743210; active means well fitted activation curve with a large enough effect in the signal ratio in the repeat runs, with a control signal flat, not every such curve was filed as active; inconclusive means weak or mixed curves; the % refers to the signal ratio;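 further: HeLa cells with beta-lactamase reporter driven by heat shock elements; series mostly up to about 63 µM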)
How it was run: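 Beta-lactamase reporter read-out: FRET substrate fluorescence after 2.5 h at RT, following 5 h compound treatment at 37 C of HeLa cells carrying HSE-driven bla reporter; quantitative HTS format.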
On the % scale 0 is the no-effect control and ±100 the full control effect.

CCCCNS(=O)(=O)c1ccc(C)cc1
inactive: Potency [1] | outcome [2] | Potency [3] | Potency [4] | Potency [5] | Potency [6] | Potency [7] | Potency [8] | Potency [9] | Potency [10] | Potency [11] | Potency [12] | Potency [13] | Potency [14] | Potency [15] | Potency [16] | Potency [17]

O=C(O)O
inactive: activity, negative = inhibition [1] -9.25% [at 8.44 µM] | activation [2] 0.119% [at 8.08 µM] | activity, negative = inhibition [3] -5.09% [at 6.71 µM] | activity, negative = cytotoxicity [4] 16.5% [at 6.72 µM] | activation [5] -2.02% [at 6.71 µM] | activity change, negative = inhibition [7] 10.7% [at 8.47 µM] | activity change, negative = cytotoxicity [8] -13.4% [at 8.47 µM] | activity, negative = inhibition (Aromatase (Homo sapiens)) -0.932% [at 8.47 µM] | activity change, negative = cytotoxicity [9] -13.2% [at 8.47 µM] | activation [10] -1.17% [at 8.47 µM] | viability change, negative = cytotoxic [11] -24.2% [at 8.47 µM] | ratio activity, negative = inhibition [13] -1.11% [at 5.95 µM] | activity change, negative = cytotoxicity [14] 0.913% [at 5.95 µM] | activation [18] -11.2% [at 8.36 µM]

O=C(O)c1cc(-c2ccc(F)cc2F)ccc1O
active: Potency [18] 13.3 µM
inactive: Potency [1] | outcome [2] | Potency [3] | Potency [4] | Potency [5] | Potency [6] | Potency [7] | Potency [8] | Potency (Aromatase (Homo sapiens)) | Potency [9] | Potency [10] | Potency [11] | Potency [14] | Potency [15] | Potency [16] | Potency [17]

COC(=O)C1=C(C)NC(C)=C(C(=O)OCCN2CCN(C(c3ccccc3)c3ccccc3)CC2)C1c1cccc([N+](=O)[O-])c1 (configuration not stated)
active: Potency [1] 6.68 µM | Potency [3] 8.49 µM [inconclusive] | Potency [8] 3.76 µM | Potency (Aromatase (Homo sapiens)) 13.3 µM | Potency [13] 9.44 µM
inactive: outcome [2] | Potency [4] | Potency [5] | Potency [9] | Potency [10] | Potency [14] | Potency [16]

CC[N+](CC)(CC)CCOC(=O)C(C1CCCC1)C1CCCC1
inactive: Potency [1] | outcome [2] | Potency [3] | Potency [4] | Potency [5] | Potency [6] | Potency [7] | Potency [8] | Potency (Aromatase (Homo sapiens)) | Potency [9] | Potency [10] | Potency [11] | Potency [13] | Potency [14] | Potency [15] | Potency [16] | Potency [19] | Potency [17]

CC(C)NC[C@@H](O)COc1ccc(CC(N)=O)cc1
inactive: Potency [1] | outcome [2] | Potency [3] | Potency [4] | Potency [5] | Potency [6] | Potency [7] | Potency [9] | Potency [10] | Potency [11] | Potency [12] | Potency [14] | Potency [18] | Potency [15] | Potency [16] | Potency [19] | Potency [17]

COC(=O)c1ccccc1OC
inactive: Potency [1] | outcome [2] | Potency [3] | Potency [4] | Potency [5] | Potency [6] | Potency [7] | Potency [8] | Potency (Aromatase (Homo sapiens)) | Potency [9] | Potency [10] | Potency [11] | Potency [14] | Potency [18] | Potency [15] | Potency [16] | Potency [17]
